# Many of the other results were omitted from the sample, so hits are more common in it than they were.
# CD40 NFkB inh – CD40 pathway inhibition in BL2 cells. AID 1053188. inhibition, % at 10 µM. 83,000 tested, 0.94% active. BL2 NF-kB luciferase reporter, CD40L-induced, 4 h;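 active = mean inhibition of at least 50% with a set share of replicates also reaching that level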
# A number is an active result; - = inactive; + = active, no number; ! = repeats disagree; [ ] = another dose, or the depositor's remark.
SMILES,CD40 NFkB inh
COc1ccc(C(=O)O/N=C(/C)c2cccs2)cc1,59
O=C(COc1ccccc1)Nc1ccc(Cl)cn1,-
Nc1ccc(C(=O)NNC(=O)C2COc3ccccc3O2)cc1[N+](=O)[O-] (configuration not stated),-
OC(CCN1CCCCC1)c1ccc(-c2ccccc2)cc1 (configuration not stated),57
OC(CN1CCOCC1)Cn1c(-c2cccc(Cl)c2)nc2ccccc21 (configuration not stated),-
COc1ccccc1C(=O)OCC(=O)Nc1ccc(Cl)cn1,49
O=C(C1CCOCC1)N1CC(=O)N2[C@@H](CO)[C@@H](c3ccc(C#CCc4ccccc4)cc3)[C@@H]2C1,-
CO[C@@H](CN(C)C(=O)c1ccccc1F)[C@@H](C)CN([C@H](C)CO)S(=O)(=O)c1ccccc1,-
N#C[C@@H]1[C@@H](c2ccccc2-c2ccccc2)[C@@H](CO)N1C(=O)NC1CCCC1,53[25 µM]
O=C1[C@H](Cc2ccc(C(F)(F)F)cc2)CCn2cc(nn2)COC[C@@H]2CCCCN2C(=O)[C@H](Cc2ccc(C(F)(F)F)cc2)CCn2cc(nn2)COC[C@@H]2CCCCN12,-
CC(=O)N1[C@H](CO)[C@@H]2c3ccccc3N(C(=O)c3ccc(F)cc3)C[C@@H]21,-
C[C@@H]1CN([C@H](C)CO)C(=O)c2ccccc2-c2ccccc2CO[C@@H]1CN(C)Cc1ccccc1C(F)(F)F,83[25 µM]
COc1ccc(-c2ccc3c(c2)[C@@H]2[C@@H](CCN2C(=O)c2ccc4c(c2)OCO4)[C@H](CO)N3C)cc1,-
CCOC(=O)N(C)C[C@H]1OCc2cn(nn2)CCCC(=O)N([C@@H](C)CO)C[C@H]1C,-
C[C@H]1CN([C@@H](C)CO)C(=O)c2ccccc2-c2ccccc2CO[C@H]1CN(C)Cc1ccc2c(c1)OCCN2C,-
C1=C(CN2CCOCC2)COc2c1cccc2OCC1CNCCO1 (configuration not stated),-
O=C(C#Cc1ccccc1)c1ccccc1,89
CC1CC(C)(C)Nc2ccc(N=O)cc21 (configuration not stated),-
C/C=C/c1ccc([C@@H]2[C@@H](CNC(=O)CC3CC3)N(C(=O)CC)[C@H]2CO)cc1,-
C[C@H](CO)N1C[C@H](C)[C@H](CN(C)C(=O)C2CCOCC2)Oc2ncc(C#CCc3ccccc3)cc2C1=O,64[25 µM]
C[C@H](CO)N1C[C@H](C)[C@@H](CN(C)S(=O)(=O)c2ccccc2)Oc2ccc(NC(=O)Nc3ccccc3)cc2C1=O,-
CC(=O)N(C)C[C@H]1Oc2c(N)cccc2C(=O)N(C)C[C@H]1C,-
CC(OC(=O)c1cc(Br)ccc1O)C(=O)Nc1ccc(S(=O)(=O)N2CCCC2)cc1 (configuration not stated),65
O=C(Nn1cnnc1)c1cc2c(s1)CCCC2,-
C[C@@H]1CN([C@@H](C)CO)C(=O)c2ccccc2-c2ccccc2CO[C@H]1CN(C)C(=O)c1ccccc1,-
SMILES,CD40 NFkB inh
O=C(Nc1ccc2c(c1)[C@H]1C[C@@H](CC(=O)N3CCc4ccccc4C3)O[C@H](CO)[C@H]1O2)C1CCOCC1,-
COc1cccc(S(=O)(=O)N(C)C[C@H]2OCc3ccccc3-c3c(n(C)c4ccccc34)C(=O)N([C@@H](C)CO)C[C@@H]2C)c1,59[25 µM]
COc1cccc(-c2ccc3c(c2)[C@@H]2[C@@H](CCN2S(=O)(=O)c2ccccc2F)[C@@H](CO)N3C)c1,-
CCC(=O)N1[C@H](CO)[C@H](c2ccc(C3=CCCCC3)cc2)[C@@H]1CN(C)C(C)=O,-
C[C@H]1CN([C@@H](C)CO)C(=O)c2ccccc2-c2ccccc2CO[C@@H]1CN(C)C(=O)c1ccccc1,-
COc1ccccc1CNC(=O)C[C@@H]1C[C@@H]2c3cc(NC(=O)c4ccc5c(c4)OCO5)ccc3O[C@@H]2[C@@H](CO)O1,-
C[C@@H]1CN([C@@H](C)CO)C(=O)c2c(c3ccccc3n2C)-c2ccccc2CO[C@H]1CN(C)CC1CCCCC1,-
O=C(NCC[C@H]1CC[C@H](NS(=O)(=O)Cc2ccccc2)[C@@H](CO)O1)C1CCCC1,-
CCCNC(=O)N1[C@H](C#N)[C@@H](c2ccc(-c3ccccc3F)cc2)[C@H]1CO,-
O=C(Cc1ccncc1)Nc1ccc2c(c1)[C@@H]1C[C@@H](CC(=O)NC3CCCC3)O[C@H](CO)[C@@H]1O2,-
COc1cccc(C#Cc2ccc([C@@H]3[C@@H](C#N)N(C(=O)c4ccccn4)[C@H]3CO)cc2)c1,-
CNC[C@@H]1Oc2ccc(N(C)C)cc2C(=O)N(C)C[C@H]1C,-
O=C(Nc1ccccc1F)N1C[C@@H]2[C@H](c3ccccc31)[C@H](CO)N2C(=O)C1CCCC1,-
C[C@H](NC(=O)N(C)C[C@@H]1OCc2ccccc2-c2c(n(C)c3ccccc23)C(=O)N([C@@H](C)CO)C[C@H]1C)c1ccccc1,-
COc1ccc(-c2ccc3c(c2)[C@H]2[C@H](CCN2S(=O)(=O)c2ccc(OC)cc2)[C@@H](CO)N3C)cc1,-
CS(=O)(=O)N1Cc2cc(C(=O)O)nc(-c3cccc(-c4ccccc4F)c3)c2[C@@H]1CCO,-
CO[C@H](CN(C)C(=O)c1cc(Cl)cc(Cl)c1)[C@@H](C)CN(C(=O)Nc1ccc(F)cc1)[C@H](C)CO,-
O=C(C[C@@H]1C[C@@H]2c3cc(NC(=O)Nc4ccccc4)ccc3O[C@@H]2[C@@H](CO)O1)NCCN1CCCCC1,-
O=C(Nc1nccs1)c1cc2c(s1)CCCCC2,92
C[C@H](CO)N1C[C@H](C)[C@H](CN(C)C)Oc2cc(C#CC3CCCCC3)ccc2S1(=O)=O,-
O=C([C@H]1[C@H](CO)[C@H]2Cn3c(cccc3=O)[C@H]2N1Cc1ccncc1)N1CCCCC1,-
CN1C(=O)c2cc(NC(=O)Nc3ccc(Cl)cc3)ccc2OC[C@H]2O[C@H](CC(=O)NCCN3CCCCC3)CC[C@H]21,-
Cc1ccc(-c2cnc3c(c2)C(=O)N([C@@H](C)CO)C[C@H](C)[C@H](CN(C)C(=O)CN(C)C)O3)cc1,-
O=C(Nc1ccccc1N1CCOCC1)c1cnccn1,-
CCCNC(=O)N1[C@H](CO)[C@H](c2ccccc2-c2ccccc2)[C@@H]1C#N,-
SMILES,CD40 NFkB inh
COc1ccc(C#Cc2cccc(-c3nc(C(=O)Nc4ccc(-c5ccccc5)cc4)cc4c3[C@@H](CCO)N(S(=O)C(C)(C)C)C4)c2)cc1OC (some centres not stated),-
C[C@@H]1CN([C@@H](C)CO)C(=O)c2cc(NC(=O)Nc3ccc(F)cc3)ccc2O[C@@H]1CN(C)S(=O)(=O)c1ccc(Cl)cc1,-
O=C(Nc1nnc(C2CC2)s1)c1cc2ccccc2o1,-
COc1ccc(C2CC2/C(C)=N/OC(=O)c2cccs2)cc1 (configuration not stated),-
C[C@@H]1CN([C@@H](C)CO)C(=O)c2cccc(NS(=O)(=O)c3ccc(Cl)cc3)c2O[C@@H]1CN(C)Cc1ccc(C(=O)Nc2ccccc2N)cc1,+[25 µM]
CS(=O)(=O)Nc1ccc2c(c1)[C@@H]1C[C@@H](CC(=O)NC3CCCC3)O[C@H](CO)[C@@H]1O2,-
CN1c2ccc(-c3ccc(C#N)cc3)cc2[C@H]2[C@H](CCN2C(=O)NC2CCCC2)[C@@H]1CO,-
COc1ccc(OCC(=O)OCC(=O)N2C(C)CCCC2C)cc1 (configuration not stated),-
O=C(Nc1nccs1)[C@H]1[C@H](CO)[C@H]2Cn3c(cccc3=O)[C@@H]1N2C(=O)C1CCCC1,-
COc1ccc(-c2cnc3n2CCCCC3)cc1,-
N#C[C@@H]1[C@H](c2ccc(C#Cc3ccc(F)cc3)cc2)[C@@H](CO)N1C(=O)C1CCCC1,87
CCOC(=O)COc1ccc2c(=O)c(-c3ccccc3)coc2c1,-
C[C@H]1COCn2nncc2CC[C@@H](Cc2ccccc2)C(=O)N1,-
C[C@H](CO)N1C[C@H](C)[C@H](CN(C)S(=O)(=O)c2ccc(Cl)cc2)Oc2c(NC(=O)Nc3ccc(F)cc3)cccc2C1=O,85[25 µM]
CC(C)(C)[S@@](=O)N1Cc2cc(C(=O)NCc3ccncc3)nc(-c3cccc(-c4cccc(C#N)c4)c3)c2[C@H]1CCO,-
CC(=O)c1cc(-c2ccccc2)n(CC(=O)NCc2cccs2)c1C,54
C[C@H](CO)N1C[C@H](C)[C@@H](CN(C)C(=O)C2CCOCC2)Oc2ncc(C#CCc3ccccc3)cc2C1=O,-
